Results as given in PubChem BioAssay (NCATS).
Records with an inconclusive call do not appear. Values without a mark were called inactive. Active and inactive are the calls of the source. Calls come from the whole dose curve; as a rule, active = well fitted cell-killing curve with a large enough effect; inconclusive = small, poorly fitted or top-dose-only effect, or effect the other way; inactive = no such curve, though single readings can be large or run the other way.

Test: Quantitative High-Throughput drug screen in 47 multiple myeloma cell lines against the NCATS MIPE library collection: KMS26_JCRB cell viability assay (AID 1918975); note: nearly all actives have a fitted effect of over 45% in size
Conditions: KMS26 myeloma cells viability, CellTiter-Glo ATP, 48 h; series mostly up to 45.8 µM; viability (% of DMSO): at the top concentration
From the text: PI: Beverly A. Mock Ph.D.
Laboratory of Cancer Biology and Genetics,
Center for Cancer Research, National Cancer Institute,
National Institute of Health, Bethesda, Maryland
Drug resistance and disease progression are common in multiple myeloma (MM) patients, underscoring the need for new therapeutic combinations. […] We hypothesized that effective combinations would reduce MYC expression and enhance p16 activity. […] These preclinical data identify potentially useful drug combinations for evaluation in drug-resistant MM and reveal potential mechanisms of combined drug sensitivity.
Described herein is the primary MIPE qHTS used to cherrypick compounds. Validated compounds were then further tested for potential synergistic activiy.
[1] Peat TJ, Gaikwad SM, Dubois W, Gyabaah-Kessie N, Zhang S, Gorjifard S, Phyo Z, Andres M, Hughitt VK, Simpson RM, Miller MA, Girvin AT, Taylor A, Williams D, D'Antonio N, Zhang Y, Rajagopalan A, Flietner E, Wilson K, Zhang X, Shinn P, Klumpp-Thomas C, McKnight C, Itkin Z, Chen L, Kazandijian D, Zhang J, Michalowski AM, Simmons JK, Keats J, Thomas CJ, Mock BA. Drug combinations identified by high-throughput screening promote cell cycle transition and upregulate Smad pathways in myeloma. Cancer Lett. 2023 Aug 1;568:216284. doi: 10.1016/j.canlet.2023.216284. Epub 2023 Jun 24. PMID: 37356470; PMCID: PMC10408729.
SEQUENCE No. (e.g., 1, 2, 3, etc.); […] (e.g., Cells, Incubation, Reagent, etc.); VALUE and DESCRIPTION.
1; Cells; 5 uL; white, solid bottom 1536-well Greiner assay plate.
2; Compounds; 23 nL; Kalypsis pin tool (Wako USA) equipped with a 1536-well pin head to transfer to the assay plates.
3; Incubation; 48 hours; 37C incubation.
4; Reagent;5uL; CellTiter Glo (Promega).
5; Detector; 425V; Luminescence; Viewlux PerkinElmer.
NOTES (numbers refer to Sequence numbers above)
1. The cell-based screening methods employed in this study were like those previously published. Briefly, the corresponding myeloma cell lines were screened in 1,536-well plates with 500 cells, 5-uL per well for inhibition of cell viability (assessed by measuring ATP levels with CellTiterGlo).
2. NCATS MIPE 4.0 library of approved and investigational drugs were added using the Kalypsis pin tool. Wells treated with DMSO only for 100% viability and media only wells for 0% viability were used as controls.
3. The assay plates were covered and incubated for 48 hours in a 37C, 5% CO2 incubator with controlled humidity.
4. After 48 hours, CellTilter-GloTM luminescent substrate mix (Promega) reagent was added to the assay plate and plates we incubated for 5 min at room temperature.
5. Signal was measured as median relative luminescence units on a ViewLux (PerkinElmer) multiplate reader.
[1] Heske CM, Davis MI, Baumgart JT, Wilson K, Gormally MV, Chen L, Zhang X, Ceribelli M, Duveau DY, Guha R, Ferrer M, Arnaldez FI, Ji J, Tran HL, Zhang Y, Mendoza A, Helman LJ, Thomas CJ. Matrix Screen Identifies Synergistic Combination of PARP Inhibitors and Nicotinamide Phosphoribosyltransferase (NAMPT) Inhibitors in Ewing Sarcoma. Clin Cancer Res. 2017 Dec 1;23(23):7301-7311. doi: 10.1158/1078-0432.CCR-17-1121. Epub 2017 Sep 12. PMID: 28899971; PMCID: PMC6636827.
Potency is the fitted concentration of half-maximal effect.

Question: For `CNC(=O)c1ccc(N2C(=S)N(c3ccc(C#N)c(C(F)(F)F)c3)C(=O)C23CCC3)cc1F`, which Potency is on record?
Answer: The Potency was 18.7 µM (active).

Question: Which “viability (% of DMSO)” value does the source give for `CC(C)CC(N(C)C)C1(c2ccc(Cl)cc2)CCC1` (stereo unspecified) here?
Answer: The value was 111%.

Question: With `CCCC(C)(COC(N)=O)COC(=O)NC(C)C` (stereo unspecified) as the compound, how does the “viability (% of DMSO)” value read?
Answer: Its value is 147%.

Question: For `O=C(O)C(=O)c1cn(Cc2ccccc2)c2ccc(-c3ccc(OC(F)(F)F)cc3)cc12`, which “viability (% of DMSO)” value is on record?
Answer: The value was 133%.

Question: For `CN(C)CCc1ccc(O)cc1`, which “viability (% of DMSO)” value is on record?
Answer: The value was 143%.

Question: With `C[C@@H]1[C@@H](C(=O)C[C@H]2O[C@@H]3O[C@]4(C)CC[C@@H]5[C@H](C)CC[C@@H]([C@H]2C)[C@@]35OO4)O[C@@H]2O[C@]3(C)CC[C@H]4[C@H](C)CC[C@@H]1[C@@]24OO3` as the compound, how does the Potency read?
Answer: The Potency was 0.59 µM (active).

Question: For `Cc1cccc(C)c1NC(=O)CN1CCCC1=O`, which “viability (% of DMSO)” value is on record?
Answer: Its value is 123%.

Question: With `Cn1c(CCCC(=O)O)nc2cc(N(CCCl)CCCl)ccc21` as the compound, how does the Potency read?
Answer: Its Potency is 5.9 µM (active).

Question: With `Fc1ccc(C(OCCN2CCN(CCCc3ccccc3)CC2)c2ccc(F)cc2)cc1` as the compound, how does the Potency read?
Answer: Its Potency is 16.6 µM (active).

Question: With `COC[C@H]1OC(=O)c2coc3c2[C@@]1(C)C1=C(C3=O)C2CCC(=O)[C@@]2(C)C[C@H]1OC(C)=O` (stereo partly specified) as the compound, how does the Potency read?
Answer: Its Potency is 1.18 µM (active).

Question: Which “viability (% of DMSO)” value does the source give for `COc1ccc(C(CN(C)C)C2(O)CCCCC2)cc1` (stereo unspecified) here?
Answer: The value was 114%.

Question: With `CC1=C2C[C@@H]3[C@@H](CC=C4C[C@@H](O)CC[C@@]43C)[C@@H]2CC[C@]12O[C@H]1C[C@H](C)CN[C@H]1[C@H]2C` as the compound, how does the “viability (% of DMSO)” value read?
Answer: Its value is 121%.

Question: For `C[C@@H]1[C@@H](CC(C[C@H]2O[C@@H]3O[C@]4(C)CC[C@@H]5[C@H](C)CC[C@@H]([C@H]2C)[C@@]35OO4)C[S+](=O)([O-])c2ccc(COC(=O)N(C)C)cc2)O[C@@H]2O[C@]3(C)CC[C@H]4[C@H](C)CC[C@@H]1[C@@]24OO3` (stereo partly specified), which Potency is on record?
Answer: The Potency was 0.296 µM (active).

Question: For `C[C@@H]1O[C@@H](O[C@H]2C[C@@H](O)[C@]3(CO)[C@H]4[C@H](O)C[C@]5(C)[C@@H](C6=CC(=O)OC6)CC[C@]5(O)[C@@H]4CC[C@]3(O)C2)[C@H](O)[C@H](O)[C@H]1O`, which Potency is on record?
Answer: Its Potency is 0.105 µM (active).

Question: With `COC1(CS(=O)c2ccccc2)CCN(CCc2c[nH]c3ccc(F)cc23)CC1` (stereo unspecified) as the compound, how does the “viability (% of DMSO)” value read?
Answer: Its value is 120%.

Question: With `Cn1cc(C2=C(c3cn(C4CCN(Cc5ccccn5)CC4)c4ccccc34)C(=O)NC2=O)c2ccccc21` as the compound, how does the Potency read?
Answer: The Potency was 16.6 µM (active).

Question: For `CN1CCN(C(=O)O[C@H]2c3nccnc3C(=O)N2c2ccc(Cl)cn2)CC1`, which “viability (% of DMSO)” value is on record?
Answer: The value was 124%.

Question: With `C#CCN(C)[C@H](C)Cc1ccccc1` as the compound, how does the “viability (% of DMSO)” value read?
Answer: Its value is 125%.

Question: With `Cc1sc2c(c1C)C(c1ccc(Cl)cc1)=N[C@@H](CC(=O)OC(C)(C)C)c1nnc(C)n1-2` as the compound, how does the Potency read?
Answer: The Potency was 0.526 µM (active).

Question: With `O=C1CC[C@@]2(O)[C@H]3Cc4ccc(O)c5c4[C@@]2(CCN3CC2CC2)[C@H]1O5` as the compound, how does the “viability (% of DMSO)” value read?
Answer: Its value is 128%.

Question: Which Potency does the source give for `Cc1cc(SCc2sc(-c3ccc(C(F)(F)F)c(F)c3)nc2C)ccc1OCC(=O)O` here?
Answer: The Potency was 4.69 µM (active).

Question: For `N[C@@H](Cc1ccc(N(CCCl)CCCl)cc1)C(=O)O`, which Potency is on record?
Answer: Its Potency is 23.5 µM (active).

Question: With `CC(O)(CS(=O)(=O)c1ccc(F)cc1)C(=O)Nc1ccc(C#N)c(C(F)(F)F)c1` (stereo unspecified) as the compound, how does the Potency read?
Answer: The Potency was 1.18 µM (active).

Question: With `CNC(=O)N1N=C(c2ccc(N)cc2)c2cc3c(cc2CC1C)OCO3` (stereo unspecified) as the compound, how does the Potency read?
Answer: The Potency was 3.32 µM (active).

Question: For `CN(C)CCN(C)CCc1ccc(Cl)c(Cl)c1`, which “viability (% of DMSO)” value is on record?
Answer: Its value is 145%.

Question: For `O=P1(NCCCl)OCCCN1CCCl` (stereo unspecified), which “viability (% of DMSO)” value is on record?
Answer: The value was 124%.
